PTK2B oligo ant = antagonists of Pyk2 self-association, primary screen, Q293 cells, FERM NanoBiT luminescence, HTS. stronger effect = lower value. z-score (the deposit names both 25 µM and 10 µM). 99,000 compounds, 0.83% hits;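 active means Z-score of -3 or lower, scaled per plate to the spread of control and sample wells; inactive means z-score above -3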;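 further: negative z-score means lost luminescence so less FERM oligomerization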
Target sequence (Q14289 whole entry, looked up): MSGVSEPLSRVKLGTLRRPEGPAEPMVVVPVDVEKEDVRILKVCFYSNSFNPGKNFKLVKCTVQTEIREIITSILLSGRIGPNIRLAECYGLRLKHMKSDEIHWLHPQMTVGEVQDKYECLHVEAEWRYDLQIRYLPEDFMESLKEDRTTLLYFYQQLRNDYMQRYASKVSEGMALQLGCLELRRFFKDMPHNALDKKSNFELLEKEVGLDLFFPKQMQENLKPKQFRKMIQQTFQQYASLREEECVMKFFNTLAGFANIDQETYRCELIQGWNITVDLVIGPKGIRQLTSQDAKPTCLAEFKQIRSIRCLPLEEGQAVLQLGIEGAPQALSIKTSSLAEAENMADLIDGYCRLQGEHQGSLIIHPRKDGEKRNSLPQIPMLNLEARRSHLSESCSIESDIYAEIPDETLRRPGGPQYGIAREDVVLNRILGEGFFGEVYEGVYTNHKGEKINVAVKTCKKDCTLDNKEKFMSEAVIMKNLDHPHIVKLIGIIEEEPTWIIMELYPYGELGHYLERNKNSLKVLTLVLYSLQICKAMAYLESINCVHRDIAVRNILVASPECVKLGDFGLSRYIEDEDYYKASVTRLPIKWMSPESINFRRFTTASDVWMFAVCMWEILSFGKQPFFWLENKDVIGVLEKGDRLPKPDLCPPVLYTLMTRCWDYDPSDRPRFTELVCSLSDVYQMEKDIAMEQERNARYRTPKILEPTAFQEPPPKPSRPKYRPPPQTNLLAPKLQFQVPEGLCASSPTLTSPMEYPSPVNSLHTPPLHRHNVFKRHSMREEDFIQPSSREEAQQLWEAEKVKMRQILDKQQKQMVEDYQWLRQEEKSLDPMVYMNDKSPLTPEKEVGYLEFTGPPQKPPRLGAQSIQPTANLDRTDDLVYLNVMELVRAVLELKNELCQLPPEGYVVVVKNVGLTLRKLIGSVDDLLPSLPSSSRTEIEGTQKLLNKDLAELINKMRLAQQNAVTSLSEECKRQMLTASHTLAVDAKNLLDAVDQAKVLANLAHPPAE
PostGolgi ctrl = growth inhibition of yeast control strain, primary screen, counter-screen for post-Golgi transport modulator project; 98,000 compounds, 5% hits; efflux-deficient yeast background strain, growth absorbance A615, 16 h; AID 738, 2007; inhibition, % at 10 µM
PostGolgi yeast = phenotypic screen on post-Golgi transport, primary screen. post-Golgi transport phenotypic cell assay. inhibition, % at 10 µM. 98,000 compounds, 0.9% hits. AID 739, 2007;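 further: yeast cells grown in 1536-well plates; yeast grown about 18 h at 30C before absorbance read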
Cav32 inh = Cav3.2 calcium influx blockers – cell-based, Fluo-4 calcium fluorescence, FDSS, MLSMR library, primary screen; Cav3.2-expressing cells; stronger effect = lower value; B-score at 10 µM; AID 449739, 2010; 100,000 compounds, 4% hits;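 active means single-dose well whose peak fluorescence ratio is a statistical outlier from its plate by either plate-standardised score or position-corrected B-score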
* = called active by the depositor. In the library only some 8% were active in any assay of this set; here they are far more common. Unless noted, no stated cut-off is given here; in the data, active means inhibition above about 30%; inactive means the rest.

What do the screens show for `Cc1cc(C)c(S(=O)(=O)N2CCOC2CNC(=O)C(=O)NCc2ccco2)c(C)c1` (stereo not given)?
Cav32 inh: 0.81

Results for O=C1c2ccccc2C(=O)N1c1ccc(Cl)cn1 ?
PTK2B oligo ant: -0.2; PostGolgi ctrl: -2; PostGolgi yeast: 6

Results for Cc1ccc(C2CN(C)C3(C(=O)Nc4ccccc43)C23COc2ccccc2C3=O)cc1 (stereo not given) ?
PTK2B oligo ant: -3.6*; PostGolgi ctrl: 80*; PostGolgi yeast: -5

Results for COC(=O)c1ccc(CSc2nnc3c(Cl)cc(Cl)cn23)o1 ?
PTK2B oligo ant: 1.7; PostGolgi ctrl: 8; PostGolgi yeast: 4; Cav32 inh: -1.2

What do the screens show for `CC1CCCN(CCOCCOc2ccc(Cl)cc2Br)C1` (stereo not given)?
PTK2B oligo ant: 0.04; PostGolgi ctrl: 22; PostGolgi yeast: 103*; Cav32 inh: -0.17

What do the screens show for `O=C(Nc1ccccc1)Nc1ccc(S(=O)(=O)N2CCCCC2)cc1`?
PTK2B oligo ant: -2.7; PostGolgi ctrl: 30*; PostGolgi yeast: -10; Cav32 inh: -2.5

What do the screens show for `Cc1ccccc1NS(=O)(=O)c1cccc(-c2nnc(-c3ccccc3)o2)c1`?
PTK2B oligo ant: -1.9; PostGolgi ctrl: 1; PostGolgi yeast: -11; Cav32 inh: -0.43

What do the screens show for `O=C(CN1/C(=C(/O)c2ccccc2)C(=O)c2ccccc2S1(=O)=O)c1ccccc1`?
PTK2B oligo ant: -1.4; PostGolgi ctrl: 9; PostGolgi yeast: -13; Cav32 inh: -6.9*

Results for O=C(CN1CCOCC1)N1CCN(c2ccc3ccccc3n2)CC1 ?
Cav32 inh: 0.33

Results for Fc1ccc(/C=C2\CCCC3=C2Nc2ncnn2C3c2ccc(F)cc2)cc1 (stereo not given) ?
PTK2B oligo ant: -1; PostGolgi ctrl: 81*; PostGolgi yeast: 14; Cav32 inh: 0.031

What do the screens show for `O=S(=O)(Cc1ccccc1Cl)Nc1ccccn1`?
PTK2B oligo ant: -0.42; PostGolgi ctrl: -3; PostGolgi yeast: 0; Cav32 inh: 0.98

Results for Cc1cccnc1Nc1nc(-c2ccc(O)cc2O)cs1 ?
PTK2B oligo ant: 0.49; PostGolgi ctrl: 59*; PostGolgi yeast: -1; Cav32 inh: -0.49

Results for CCN1CCCC1CNC(=O)C(=O)Nc1ccc(OC)cc1 (stereo not given) ?
PTK2B oligo ant: 0.33; PostGolgi ctrl: 42*; PostGolgi yeast: -18; Cav32 inh: 0.22

What do the screens show for `O=C(NCC1CCCO1)c1sc(=S)n2c1[nH]c(=O)c1ccc(C(=O)N3CCCCC3)cc12` (stereo not given)?
PTK2B oligo ant: -2.9; PostGolgi ctrl: 2; PostGolgi yeast: -1; Cav32 inh: -0.46

Results for COc1ccc2cc(C3(C)NC(=O)N(CC(=O)NCCC4=CCCCC4)C3=O)ccc2c1 (stereo not given) ?
PTK2B oligo ant: -1.1; PostGolgi ctrl: -2; PostGolgi yeast: -4; Cav32 inh: -7.4*

Results for Cc1ccc(/C=N/n2c(-c3cccs3)n[nH]c2=S)cc1 ?
PTK2B oligo ant: -0.3; PostGolgi ctrl: 33*; PostGolgi yeast: -10; Cav32 inh: 0.077

Results for COc1ccc(N2CCN(C(=O)CSc3nnc(CNc4ccccc4)o3)CC2)cc1 ?
PTK2B oligo ant: 0.96; PostGolgi ctrl: -1; PostGolgi yeast: 3; Cav32 inh: 0.031

What do the screens show for `CC1CCN(C(=O)N2c3ccccc3Sc3ccccc32)CC1`?
PTK2B oligo ant: -1.6; PostGolgi ctrl: 23; PostGolgi yeast: -1; Cav32 inh: 0.11

How did O=C1CC(NCCC2=CCCCC2)C(=O)N1c1cccc(Cl)c1Cl (stereo not given) do in these assays?
PostGolgi ctrl: 12; PostGolgi yeast: 6; Cav32 inh: -3.4*

Results for O=C(Nc1cccnc1)Nc1ccc(Br)cc1Cl ?
PTK2B oligo ant: 0.53; PostGolgi ctrl: 35*; PostGolgi yeast: -10; Cav32 inh: -0.34

What do the screens show for `COc1ccccc1Oc1cc(C#N)c(C#N)cc1-n1nnc2ccccc21`?
PTK2B oligo ant: -2.8; PostGolgi ctrl: 30*; PostGolgi yeast: -4

How did CCCOc1ccc([N+](=O)[O-])cc1C1NC(=S)NC(c2ccccc2)=C1C(=O)OCC (stereo not given) do in these assays?
PTK2B oligo ant: -4.1*; PostGolgi ctrl: 25; PostGolgi yeast: 3; Cav32 inh: -2.5

How did CCOC(=O)c1cc(CC)sc1NC(=O)COC do in these assays?
PTK2B oligo ant: 0.18; PostGolgi ctrl: 11; PostGolgi yeast: 2; Cav32 inh: -0.018

What do the screens show for `COc1ccc(-c2nc(CSCC(=O)NCc3ccco3)c(C)o2)cc1`?
PTK2B oligo ant: 0.21; PostGolgi ctrl: 12; PostGolgi yeast: -5; Cav32 inh: -0.23

What do the screens show for `Cc1ccc(NC(=O)Cn2c(=O)n(CCCC(=O)NCc3ccco3)c(=O)c3ccccc32)cc1`?
PTK2B oligo ant: -3.1*; PostGolgi ctrl: 3; PostGolgi yeast: -13; Cav32 inh: 0.1

What do the screens show for `COC(=O)c1ccc(NC(=O)c2sc3nc(-c4ccccc4)cn3c2C)cc1`?
PTK2B oligo ant: -3.8*; PostGolgi ctrl: -1; PostGolgi yeast: 17

Results for COc1ccc(Nc2nc(N)nc(CN3CCC(Cc4ccccc4)CC3)n2)cc1 ?
PostGolgi ctrl: 9; PostGolgi yeast: 0; Cav32 inh: -2.9

How did Cc1cc(OCc2nn[nH]n2)c2c(C)c(CC(=O)O)c(=O)oc2c1 do in these assays?
PTK2B oligo ant: 1.1; PostGolgi ctrl: 9; PostGolgi yeast: -10; Cav32 inh: 1

Results for COc1ccccc1C1C(C(=O)NCc2ccccc2)=C(C)Nc2ncnn21 (stereo not given) ?
PTK2B oligo ant: 1.2; PostGolgi ctrl: 7; PostGolgi yeast: -8; Cav32 inh: 0.92

What do the screens show for `COc1ccc(C2C3=C(Nc4ncnn42)c2ccccc2CCC3)cc1` (stereo not given)?
PTK2B oligo ant: -0.84; PostGolgi ctrl: -4; PostGolgi yeast: -9; Cav32 inh: -0.081

Results for COc1cccc(C(=O)CSc2nnc(CNS(=O)(=O)c3ccc(C)cc3)n2C)c1 ?
PTK2B oligo ant: 1.3; PostGolgi ctrl: 5; PostGolgi yeast: -32; Cav32 inh: 0.57

What do the screens show for `O=C(/C=C/c1c(Cl)cccc1Cl)Nc1ccncc1`?
PTK2B oligo ant: 0.21; PostGolgi ctrl: 92*; PostGolgi yeast: 51*; Cav32 inh: -0.21

What do the screens show for `COC(=O)C(NC(C)=O)(Nc1nc2c(C)cc(C)cc2s1)C(F)(F)F` (stereo not given)?
PTK2B oligo ant: -1.2; PostGolgi ctrl: 14; PostGolgi yeast: 11; Cav32 inh: -4.3*

Results for O=C(Oc1nsnc1N1CCOCC1)N(c1ccccc1)c1ccccc1 ?
PTK2B oligo ant: -0.93; PostGolgi ctrl: 30*; PostGolgi yeast: 15; Cav32 inh: -3.8

How did Cc1ccc(CS(=O)(=O)CCC(=O)N2CCOCC2)cc1 do in these assays?
PTK2B oligo ant: 0.53; PostGolgi ctrl: 12; PostGolgi yeast: -19; Cav32 inh: 0.066

Results for CCc1ccc(N(C(=O)c2csnn2)C(C(=O)NC(C)(C)C)c2ccncc2)cc1 (stereo not given) ?
PTK2B oligo ant: -0.13; PostGolgi ctrl: -2; PostGolgi yeast: 35*; Cav32 inh: 0.37

Source: PubChem
